Records with an inconclusive call do not appear. The source made the active and inactive calls. Unless noted, calls come from the whole dose curve; as a rule, active = well fitted curve in either direction with a large enough effect (not every such curve was filed as active); inconclusive = small, poorly fitted or top-dose-only effect, or another doubt; inactive = flat fitted curve, though single readings scatter.
Experiments:
[1] = target: Lysosomal acid glucosylceramidase (Homo sapiens) (UniProt P04062); test: Glucocerebrosidase-p2 (AID 348; in the data active = potency below about 10 µM; note: potency is the fitted concentration of half-maximal effect); conditions: purified GBA, blue fluorogenic substrate, 40 min
Method in brief: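 Normal human glucocerebrosidase (0.2 nM) with blue fluorogenic substrate (80 uM final) in citrate/phosphate pH 5.9 with 10mM sodium taurocholate, 0.01% tween-20; 40 min RT, NaOH/glycine stop; fluorescence Ex 365/Em 440; AC50 from a titration from 0.6 nM upwards.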

[2] = AP1 Signaling Pathway (AID 357); conditions: ME-180 AP-1-bla reporter, EGF-induced, beta-lactamase ratio, 5 h; at 7.69 µM (top of the series) unless noted;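 note: ME-180 reporter cells stimulated with EGF at its EC50 level; % is set by controls: 0 for no effect and ±100 for the full control effect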
Method in brief: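 Titration-series screen for positive or negative modulators of EC50 EGF-induced signaling in ME-180 cells carrying an AP-1-driven beta-lactamase reporter. After 5 hours at 37 degrees Celsius, CCF4 460nm/530nm emission ratio gave %Activity; AC50 values derived.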

[3] = NFAT Signaling Pathway (AID 444); conditions: Jurkat NFAT-bla M1, carbachol, beta-lactamase ratio, 5 h; at 7.69 µM (top of the series) unless noted;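 note: carbachol stimulus at about its EC50 of 1 µM final; % is set by controls: 0 for no effect and ±100 for the full control effect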
Method in brief: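 Jurkat cells carrying an NFAT-driven β-lactamase reporter and co-transfected muscarinic M1 receptor were treated with compound plus carbachol (1 uM final, an EC50 level) for 5 h at 37 °C. CCF4 loading followed for 1 h at RT; 460/530 nm ratio gave %activity.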

[4] = Stat Signaling Pathway (AID 446); conditions: ME-180 SIE beta-lactamase reporter, IL-6 stimulated, 5 h; at 7.69 µM (top of the series) unless noted;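 note: ME-180 cervical cancer cells given 40 pM IL-6 alongside compound; SIE-controlled beta-lactamase reporter measured as 460/530 nm FRET emission ratio; % is set by controls: 0 for no effect and ±100 for the full control effect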
Method in brief: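 Overnight-plated ME-180 cells bearing a STAT Inducible Element beta-lactamase reporter; 5 h co-exposure to compound and 40 pM IL-6; values normalized to 300 pM IL-6 and 125 nM JAK inhibitor controls.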

[5] = target: Glucocorticoid receptor (Homo sapiens) (UniProt P04150); test: GR-EFC Redistribution (AID 451; calls by dose curve; note: potency is the fitted concentration of half-maximal effect); conditions: CHO-K1 GR-EFC translocation, beta-gal luminescence, 2 h
Method in brief: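 CHO-K1 cells stably expressing nuclear-localized β-gal enzyme acceptor and GR fused C-terminally to the enzyme donor fragment; ligand-driven nuclear translocation restores β-gal by complementation. Compounds titrated up to 46 uM final, 2 h at 37 °C; luminescence read.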

[6] = target: Mitogen-activated protein kinase 10 (Mus musculus) (UniProt Q61831); test: JNK3 AlphaScreen Assay (AID 530); conditions: JNK3 lysate, c-Jun phosphorylation; series mostly up to 57.1 µM;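 note: kinase came from lysate of stimulated human HepG2 cells; signal reports phosphorylation of biotinylated GST-cJun 1-79 at Ser73 with 10 µM ATP; % is set by controls: 0 for no effect and ±100 for the full control effect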
Method in brief: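 Phosphorylation of biotinylated GST-cJun(1-79) at Ser73 is measured by AlphaScreen proximity luminescence. Enzyme is JNK3 in HepG2 lysates activated with interleukin-1beta and tumor necrosis factor alpha; ATP is 10 uM final.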

[7] = target: 3',5'-cyclic-AMP phosphodiesterase 4B (Homo sapiens) (UniProt Q07343); test: qHTS Assay for Inhibitors of PDE-IV (AID 607; active = well fitted activation curve with a large enough effect in the main read-out, with a control signal flat, not every such curve was filed as active; note: % of control where 0% means no effect); conditions: HEK293 ACTOne CNG channel cells, membrane potential fluorescence; series mostly up to 22.9 µM
Method in brief: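 Live HEK293 cells with a modified cyclic nucleotide-gated (CNG) channel report intracellular cAMP via membrane-potential dye fluorescence (ex 535/em 590 nm). Endogenous PDE-IV was targeted. Compounds were tested at up to 22.9 uM final; RO 20-1724 100 uM served as control.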

[8] = qHTS Assay for Identification of Small Molecule Agonists for Hypoxia Response Element Signaling Pathway (AID 914; active = well fitted activation curve with a large enough effect in the signal ratio, with a control signal flat, not every such curve was filed as active; the % refers to the signal ratio; note: % of control where 0% means no effect); conditions: ME-180 (cervical carcinoma) HRE-bla reporter, beta-lactamase ratio, CoCl2, 17 h; activation: hits give high values
Method in brief: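 HRE-bla ME-180 cells with beta-lactamase reporter under hypoxia response element, compounds with EC50 CoCl2 for 17 hours at 37 C. CCF4 substrate, 460nm/530nm emission ratio gave %Activity; AC50 from titration series.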

[9] = Primary qHTS for small molecule stabilizers of the endoplasmic reticulum resident proteome: Secreted ER Calcium Modulated Protein (SERCaMP) assay (AID 1508630; active = well fitted curve in the direction sought with a large enough effect; an effect the other way counts as inactive or inconclusive; note: % is set by controls: 0 for no effect and ±100 for the full control effect); conditions: SH-SY5Y GLuc-SERCaMP (Gaussia luciferase released on ER calcium loss) secretion, thapsigargin, luminescence; series mostly up to 38.4 µM
Method in brief: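 The SH-SY5Y reporter protocol was run at 3 concentrations up to 38.3 uM (primary) or 11 concentrations (follow-up): 16 h compound, 100 nM thapsigargin for 4 h, then extracellular luciferase luminescence.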

[10] = target: Cytochrome P450 3A4 (Homo sapiens) (UniProt P08684); test: qHTS Assay for Activators of Cytochrome P450 3A4 (AID 885; active = well fitted curve in the direction sought with a large enough effect; an effect the other way counts as inactive or inconclusive; note: nearly all actives have a fitted effect of over 65% in size); conditions: recombinant CYP3A4, Luciferin-PPXE luminescence, 60 min; series mostly up to 57.1 µM
Method in brief: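 Using 20nM recombinant human CYP3A4 in potassium phosphate (200mM), substrate Luciferin-PPXE at 25uM, luminescent luciferin detection followed a 60-min RT NADPH reaction; data scaled to 57 uM ketoconazole.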

[11] = target: Cytochrome P450 2C9 (Homo sapiens) (UniProt P11712); test: qHTS Assay for Inhibitors and Substrates of Cytochrome P450 2C9 (AID 883; active = well fitted curve in the direction sought with a large enough effect; an effect the other way counts as inactive or inconclusive; note: % is set by controls: 0 for no effect and ±100 for the full control effect; nearly all actives have a fitted effect of over 60% in size); conditions: recombinant CYP2C9, luciferin-H luminescence, 60 min; series mostly up to 57.1 µM
Method in brief: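 CYP2C9 deoxyluciferin hydroxylation, 37C, 60 min with NADPH regeneration; 10nM enzyme, 100uM Luciferin-H (KM). Glo detection reagent stopped reaction; luminescence normalized to sulphaphenazole (57uM) full inhibition.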

[12] = target: Cytochrome P450 2C19 (Homo sapiens) (UniProt P33261); test: qHTS Assay for Inhibitors and Substrates of Cytochrome P450 2C19 (AID 899; active = well fitted curve in the direction sought with a large enough effect; an effect the other way counts as inactive or inconclusive; note: % is set by controls: 0 for no effect and ±100 for the full control effect; nearly all actives have a fitted effect of over 60% in size); conditions: recombinant CYP2C19, luciferin-H EGE luminescence; series mostly up to 57.1 µM
Method in brief: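 In 50mM KPO4, the reaction held 5nM enzyme and KM-level (10uM) Luciferin-H EGE; it ran 60 min at 37C after NADPH regeneration and a 10 min compound preincubation. Luminescence values were scaled to 57uM ketoconazole as complete inhibition.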

Lysosomal acid glucosylceramidase (Homo sapiens), sequence (P04062 whole entry, looked up): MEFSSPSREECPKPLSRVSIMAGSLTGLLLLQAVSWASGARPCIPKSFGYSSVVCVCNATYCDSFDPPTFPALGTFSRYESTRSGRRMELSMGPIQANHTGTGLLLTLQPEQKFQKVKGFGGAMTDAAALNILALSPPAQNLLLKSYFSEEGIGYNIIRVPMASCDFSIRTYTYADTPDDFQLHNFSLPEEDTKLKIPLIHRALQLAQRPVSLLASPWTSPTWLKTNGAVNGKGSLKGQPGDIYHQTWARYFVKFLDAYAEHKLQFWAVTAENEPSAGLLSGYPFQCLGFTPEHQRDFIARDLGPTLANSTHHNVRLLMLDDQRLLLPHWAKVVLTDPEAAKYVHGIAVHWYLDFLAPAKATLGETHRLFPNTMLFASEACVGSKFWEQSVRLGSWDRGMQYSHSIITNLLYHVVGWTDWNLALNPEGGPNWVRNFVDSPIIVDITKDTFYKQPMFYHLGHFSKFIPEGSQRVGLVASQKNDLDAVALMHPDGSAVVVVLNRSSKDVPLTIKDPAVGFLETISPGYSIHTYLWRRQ
Glucocorticoid receptor (Homo sapiens), sequence (P04150 whole entry, looked up, the tested form may be a part): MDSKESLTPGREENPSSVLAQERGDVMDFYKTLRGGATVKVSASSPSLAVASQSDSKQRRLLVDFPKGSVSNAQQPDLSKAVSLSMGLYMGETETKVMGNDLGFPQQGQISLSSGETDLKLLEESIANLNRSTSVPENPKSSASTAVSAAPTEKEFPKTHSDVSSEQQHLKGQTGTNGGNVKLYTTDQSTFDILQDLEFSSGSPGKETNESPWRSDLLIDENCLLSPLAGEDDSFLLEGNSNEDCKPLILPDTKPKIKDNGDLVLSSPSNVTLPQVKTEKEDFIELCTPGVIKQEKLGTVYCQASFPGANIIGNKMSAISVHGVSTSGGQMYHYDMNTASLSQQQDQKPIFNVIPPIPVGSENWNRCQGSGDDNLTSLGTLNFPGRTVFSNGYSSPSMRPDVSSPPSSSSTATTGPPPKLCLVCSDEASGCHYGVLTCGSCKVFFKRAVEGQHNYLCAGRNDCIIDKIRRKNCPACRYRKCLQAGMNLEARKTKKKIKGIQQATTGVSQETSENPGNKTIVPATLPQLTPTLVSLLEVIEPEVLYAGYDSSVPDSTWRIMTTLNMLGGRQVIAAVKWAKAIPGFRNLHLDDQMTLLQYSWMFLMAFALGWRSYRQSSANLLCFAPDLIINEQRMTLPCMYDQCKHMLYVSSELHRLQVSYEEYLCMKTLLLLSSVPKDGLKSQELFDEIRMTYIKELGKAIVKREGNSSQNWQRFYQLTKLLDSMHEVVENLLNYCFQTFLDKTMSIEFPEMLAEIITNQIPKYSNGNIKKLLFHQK
Cytochrome P450 3A4 (Homo sapiens), sequence (P08684 whole entry, looked up): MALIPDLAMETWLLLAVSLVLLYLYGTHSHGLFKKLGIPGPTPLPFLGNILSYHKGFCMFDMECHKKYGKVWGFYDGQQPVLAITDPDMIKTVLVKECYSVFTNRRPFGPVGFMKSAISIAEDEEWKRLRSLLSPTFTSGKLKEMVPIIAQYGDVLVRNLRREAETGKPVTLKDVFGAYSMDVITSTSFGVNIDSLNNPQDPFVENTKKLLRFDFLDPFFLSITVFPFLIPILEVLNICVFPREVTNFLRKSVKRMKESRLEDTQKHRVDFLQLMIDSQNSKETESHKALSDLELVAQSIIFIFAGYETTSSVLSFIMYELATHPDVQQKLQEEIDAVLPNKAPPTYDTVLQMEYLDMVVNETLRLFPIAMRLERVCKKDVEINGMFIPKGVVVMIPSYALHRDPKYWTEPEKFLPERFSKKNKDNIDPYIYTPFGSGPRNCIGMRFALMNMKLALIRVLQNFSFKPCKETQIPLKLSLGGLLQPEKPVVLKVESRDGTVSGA
3',5'-cyclic-AMP phosphodiesterase 4B (Homo sapiens), sequence (Q07343 whole entry, looked up): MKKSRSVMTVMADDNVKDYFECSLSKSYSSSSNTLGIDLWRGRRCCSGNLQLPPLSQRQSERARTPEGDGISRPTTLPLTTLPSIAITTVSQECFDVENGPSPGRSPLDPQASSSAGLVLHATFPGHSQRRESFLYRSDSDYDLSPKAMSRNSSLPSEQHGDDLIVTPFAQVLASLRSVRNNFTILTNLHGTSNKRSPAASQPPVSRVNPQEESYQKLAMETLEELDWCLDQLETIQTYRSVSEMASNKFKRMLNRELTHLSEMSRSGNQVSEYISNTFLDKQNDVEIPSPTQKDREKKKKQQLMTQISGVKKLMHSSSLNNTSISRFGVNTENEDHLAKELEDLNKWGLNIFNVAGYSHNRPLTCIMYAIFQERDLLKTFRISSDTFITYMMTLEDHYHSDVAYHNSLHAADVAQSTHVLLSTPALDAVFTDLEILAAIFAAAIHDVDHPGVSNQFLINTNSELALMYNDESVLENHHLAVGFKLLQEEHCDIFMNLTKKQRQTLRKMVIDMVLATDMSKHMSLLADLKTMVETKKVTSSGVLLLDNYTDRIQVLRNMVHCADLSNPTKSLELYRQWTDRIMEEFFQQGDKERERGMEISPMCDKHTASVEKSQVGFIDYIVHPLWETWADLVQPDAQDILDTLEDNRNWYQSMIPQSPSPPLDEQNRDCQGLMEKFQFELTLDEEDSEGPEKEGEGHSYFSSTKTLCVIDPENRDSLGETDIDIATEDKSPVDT
Cytochrome P450 2C9 (Homo sapiens), sequence (P11712 whole entry, looked up): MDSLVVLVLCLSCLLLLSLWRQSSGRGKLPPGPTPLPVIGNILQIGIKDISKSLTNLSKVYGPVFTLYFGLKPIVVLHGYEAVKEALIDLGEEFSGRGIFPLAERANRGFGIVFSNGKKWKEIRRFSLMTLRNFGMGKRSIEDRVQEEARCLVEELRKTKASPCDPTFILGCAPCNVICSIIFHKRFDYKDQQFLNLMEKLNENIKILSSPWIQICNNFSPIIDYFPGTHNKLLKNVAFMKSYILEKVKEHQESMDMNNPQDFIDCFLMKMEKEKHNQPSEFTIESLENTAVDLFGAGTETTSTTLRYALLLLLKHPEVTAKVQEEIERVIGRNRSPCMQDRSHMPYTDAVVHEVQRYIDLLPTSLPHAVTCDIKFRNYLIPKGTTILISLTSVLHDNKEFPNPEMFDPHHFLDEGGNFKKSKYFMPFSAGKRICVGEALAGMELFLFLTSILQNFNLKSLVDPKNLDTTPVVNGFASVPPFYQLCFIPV
Cytochrome P450 2C19 (Homo sapiens), sequence (P33261 whole entry, looked up): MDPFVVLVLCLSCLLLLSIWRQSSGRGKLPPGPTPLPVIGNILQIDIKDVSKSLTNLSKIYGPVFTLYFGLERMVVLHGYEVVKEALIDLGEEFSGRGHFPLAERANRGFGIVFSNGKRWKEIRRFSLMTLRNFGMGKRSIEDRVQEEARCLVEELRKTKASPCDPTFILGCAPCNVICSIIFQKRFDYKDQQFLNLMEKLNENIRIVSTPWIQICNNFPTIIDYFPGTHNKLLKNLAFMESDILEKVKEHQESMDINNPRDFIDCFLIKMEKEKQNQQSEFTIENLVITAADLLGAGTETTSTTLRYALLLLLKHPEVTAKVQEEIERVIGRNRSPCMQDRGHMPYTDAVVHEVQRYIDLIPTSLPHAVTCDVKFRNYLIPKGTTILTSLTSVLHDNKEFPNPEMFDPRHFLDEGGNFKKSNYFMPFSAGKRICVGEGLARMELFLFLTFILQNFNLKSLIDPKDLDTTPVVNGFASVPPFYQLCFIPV

O=C(c1ccco1)N1CCC2(CCN(Cc3cc(C(F)(F)F)cc(C(F)(F)F)c3)CC2)CC1
inactive: Potency [1] > 11.4 µM | activity change, negative = inhibition [2] -1.98% | activity change, negative = inhibition [3] 2.65% | activity, negative = inhibition [4] 0.499% | Potency [5] > 46 µM | Potency [6] | Potency [7] | activation [8] -7.14% | outcome [9]

COCC(=O)N1CCC2(CCCN(c3ccccn3)C2)CC1
inactive: Potency [1] > 11.4 µM | activity change, negative = inhibition [2] 0.674% | activity change, negative = inhibition [3] -15.3% | activity, negative = inhibition [4] 11.7% | Potency [5] > 46 µM | Potency [6] | Potency [7] | outcome [9]

O=C(c1csnn1)N1CCC[C@@]2(CCN(c3cccc(-c4ccccc4)c3)C2)C1
inactive: Potency [1] > 11.4 µM | activity change, negative = inhibition [2] -28.1% | activity change, negative = inhibition [3] 12.1% | activity, negative = inhibition [4] 6.22% | Potency [5] > 46 µM | Potency [6] | Potency [7] | outcome [9]

COc1ccc(C(=O)N2CCC3(CCN(C(=O)Nc4ccccc4)CC3)CC2)cc1
inactive: Potency [1] > 11.4 µM | activity change, negative = inhibition [2] 0.785% | activity change, negative = inhibition [3] 6.48% | activity, negative = inhibition [4] -6.61% | Potency [5] > 46 µM | Potency [6] | Potency [7] | outcome [9]

O=C(c1ccncc1)N1CCC[C@@]2(CCN(Cc3ccccc3)C2)C1
inactive: Potency [1] > 11.4 µM | activity change, negative = inhibition [2] 1% | activity change, negative = inhibition [3] -11.7% | activity, negative = inhibition [4] 7.78% | Potency [5] > 46 µM | Potency [6] | Potency [7] | Potency [10] | outcome [9]

COCC(=O)N1CCC[C@@]2(CCN(Cc3nccs3)C2)C1
inactive: Potency [1] > 11.4 µM | activity change, negative = inhibition [2] -2.92% | activity change, negative = inhibition [3] 0.146% | activity, negative = inhibition [4] 4.7% | Potency [5] > 46 µM | Potency [6] | Potency [7] | Potency [10] | outcome [9]

CS(=O)(=O)N1CCC2(CC1)CN(c1ccc(-c3ccccc3)cc1)C2
inactive: Potency [1] > 11.4 µM | activity change, negative = inhibition [2] -8.52% | activity change, negative = inhibition [3] -6.69% | activity, negative = inhibition [4] -25.1% | Potency [5] > 46 µM | Potency [6] | Potency [7] | Potency [11] | Potency [12] | outcome [9]

COc1ccc(NC(=O)N2CC[C@@]3(CCCN(C(=O)c4cccc(F)c4)C3)C2)cc1
inactive: Potency [1] > 11.4 µM | activity change, negative = inhibition [2] -11.4% | activity change, negative = inhibition [3] 6.04% | activity, negative = inhibition [4] -0.331% | Potency [5] > 46 µM | Potency [6] | Potency [7] | Potency [10] | outcome [9]

Source: PubChem BioAssay (NCATS)
